Screening data: PubChem, National Center for Advancing Translational Sciences (NCATS)
Sampled rows, rich in hits. Any-hit rate of the full collection: about 8%.
HT1080 IDH1KD tx – qHTS for induction of synthetic lethality in tumor cells producing 2HG: qHTS for the HT-1080-IDH1KD cell line. 360,000 compounds, 2% hits. HT-1080 IDH1 knockdown viability, ATP luminescence, 48 h. Potency, µM (highest dose often 46.1 µM), actives largely listed as cytotoxic
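After a 2 h attachment period, IDH1KD HT-1080 cells took pin-transferred compound for 48 h at 37 °C; ATP-based luminescence after 10 min room-temperature reagent incubation reported viability.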
HT1080-NT tox – qHTS for induction of synthetic lethality in tumor cells producing 2HG: qHTS for the HT-1080-NT fibrosarcoma cell line | AID 686970, 2013 | HT-1080-NT fibrosarcoma viability, CellTiter-Glo ATP luminescence, 48 h | 360,000 compounds, 1.6% hits | Potency, µM (doses to about 46.1 µM), most hits filed as cytotoxic;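 also: NT is the 2HG producing partner of a matched IDH1 knockdown line; nearly all actives have a fitted effect of over 55% in size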
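Viability by CellTiter-Glo luminescence after 48 h compound exposure at 37C of HT-1080-NT cells (750/well, RPMI, 5% FBS). % activity scaled between DMSO wells and medium-only wells, then curve-fitted and categorized by curve class.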
KB-3-1 tox – qHTS assay for MDR1-selective chemotherapeutics: Primary screen using the parental adenocarcinoma cell KB-3-1; KB-3-1 viability, CellTiter-Glo ATP luminescence, 72 h; 400,000 compounds, 1.4% hits; Potency, µM (highest dose often 46.1 µM), usual class: cytotoxic; also: nearly all actives have a fitted effect of over 60% in size
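Here the drug-naive KB-3-1 line serves as comparator for MDR sub-line selectivity; cells received compound titrations, 72 h at 37 °C, then CellTiter-Glo readout.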
SW480 rereplic – A quantitative high throughput screen for small molecules that induce DNA re-replication in SW480 colon adenocarcinoma cells; SW480 DNA re-replication, Hoechst DNA content imaging, 48 h; Potency, µM (doses to about 46.1 µM), actives largely listed as activators; 340,000 compounds, 1.8% hits; also: nearly all actives have a fitted effect of over 55% in size
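Per well, 250 cells were exposed to pinned compound for 48 hr. Nuclear DNA was visualised with Hoechst (40 min, 37 C) and total object intensity recorded by fluorescence scanning.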
MCF10A rereplic – A quantitative high throughput screen for small molecules that induce DNA re-replication in MCF 10a normal breast cells; 350,000 compounds, 2.9% hits; AID 624296, 2012; Potency, µM (titrated, usually from 46.1 µM), actives largely listed as activators; MCF 10A DNA re-replication, Hoechst nuclear intensity, 48 h; also: nearly all actives have a fitted effect of over 50% in size
KB-V1 cytotox – qHTS assay for MDR1-selective chemotherapeutics: Primary screen using the drug-selected MDR subline cells KB-V1 | Potency, µM (top dose mostly 46.1 µM), hits mostly cytotoxic | KB-V1 MDR cells viability, CellTiter-Glo, 72 h | AID 1347076, 2019 | 400,000 compounds, 3.4% hits; also: nearly all actives have a fitted effect of over 60% in size
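Luminescent ATP read-out (CellTiter-Glo, 10 min) measures survival of drug-selected KB-V1 MDR cells after 72 h, 37 degrees C compound exposure. Medium: phenol-red-free DMEM, 10% FBS. Values from fitted concentration-response curves.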
Large screens that a line does not name were inactive. Calls follow the shape of the dose curve; as a rule, active = well fitted curve in the direction sought with a large enough effect; inconclusive = small, poorly fitted or top-dose-only effect, or another doubt; inactive = no such curve, though single readings can be large; an effect the other way counts as inactive or inconclusive.

CC12CCC3C(CC=C4CC(O)CCC43C)C1C/C(=C\c1ccccc1F)C2=O (configuration not stated)	HT1080 IDH1KD tx inconclusive, HT1080-NT tox inconclusive, MCF10A rereplic 6.5µM
CCC(=Nc1ccc(OC)cc1OC)c1c(O)n(C)c(=O)n(C)c1=O	HT1080 IDH1KD tx inconclusive, KB-3-1 tox inconclusive, KB-V1 cytotox inconclusive
N#CC(c1ccccc1)c1cccc(Cl)n1 (configuration not stated)	SW480 rereplic inconclusive
O=c1[nH]c(=S)n(CCC2=CCCCC2)c(O)c1C=NC1CCN(Cc2ccccc2)CC1	KB-3-1 tox inconclusive, KB-V1 cytotox 5.8µM
COc1ccc(CN2CCN(Cc3ccccc3)CC2)c(OC)c1	MCF10A rereplic inconclusive, KB-V1 cytotox 23µM
CC(C)n1c(O)c(C2c3cc(Cl)ccc3Oc3[nH]c(=O)n(C(C)C)c(=O)c32)c(=O)[nH]c1=O (configuration not stated)	HT1080 IDH1KD tx 2.3µM, HT1080-NT tox 5.2µM, KB-3-1 tox 8.2µM, SW480 rereplic inconclusive, MCF10A rereplic 2.1µM, KB-V1 cytotox 7.3µM
O=C(Nc1c(Cl)cccc1Cl)Oc1cccc2cccnc12	HT1080 IDH1KD tx 3.7µM, HT1080-NT tox 6.5µM, KB-3-1 tox inconclusive, KB-V1 cytotox inconclusive (no result: SW480 rereplic, MCF10A rereplic)
O=C(c1ccc2nc3ccc(Cl)cc3c(=O)n2c1)N1CCC2(CC1)OCCO2	KB-V1 cytotox 21µM
Cc1nn(C)cc1/C=C1/CC2C3CC=C4CC(O)CCC4(C)C3CCC2(C)C1=O (configuration not stated)	MCF10A rereplic inconclusive, KB-V1 cytotox 18µM
O=S1(=O)N(Cc2ccccc2Cl)CCCN1Cc1ccccc1Cl	none (no result: HT1080 IDH1KD tx, HT1080-NT tox, SW480 rereplic, MCF10A rereplic)
O=c1nc(/C=C/c2ccc(Cl)cc2Cl)cc(C(F)(F)F)[nH]1	MCF10A rereplic 6.5µM
CN(C)C1C(=O)C(C(N)=O)C(=O)C2(O)C(=O)C3C(=O)c4c(O)cccc4C(C)(O)C3C(O)C12 (configuration not stated)	none (no result: HT1080 IDH1KD tx, HT1080-NT tox, KB-3-1 tox, KB-V1 cytotox)
CC(=O)c1cn(Cc2ccccc2C#N)c2ccccc12	HT1080 IDH1KD tx inconclusive, KB-3-1 tox inconclusive, SW480 rereplic inconclusive, MCF10A rereplic inconclusive, KB-V1 cytotox 1.8µM
CCOC(=O)C1CCN(/C=C2/C(=O)NC(=O)N(c3ccc(OCC)cc3)C2=O)CC1	MCF10A rereplic 5.8µM
S=C=Nc1cccc(C2(N3CCCCC3)CCCCC2)c1	HT1080 IDH1KD tx 18µM, HT1080-NT tox 23µM, SW480 rereplic inconclusive, MCF10A rereplic inconclusive
c1ccc(C2(N3CCCCC3)CCCCC2)cc1	none
Cc1cccc(N2CCN(C(=O)CCNS(=O)(=O)c3ccc4c(c3)oc(=O)n4C)CC2)c1C	KB-3-1 tox inconclusive, SW480 rereplic inconclusive, MCF10A rereplic inconclusive, KB-V1 cytotox inconclusive
CC(=O)O[C@H]1C[C@@H]2CC[C@@H]3[C@H](CC[C@@]4(C)[C@H]3C[C@H]([N+]3(C)CCCCC3)[C@@H]4OC(C)=O)[C@@]2(C)C[C@@H]1[N+]1(C)CCCCC1	none
CCCCn1c(O)c(C(CC)=NCc2cc(OC)cc(OC)c2)c(=O)[nH]c1=O	KB-V1 cytotox 3.7µM
CC1=C2[C@@H]3OC(=O)[C@@H](C)[C@@H]3CC[C@]2(C)C=CC1=O	none (no result: HT1080 IDH1KD tx, HT1080-NT tox, KB-3-1 tox, KB-V1 cytotox)
CC(C)C(=O)c1cn(Cc2ccccc2C#N)c2ccccc12	KB-V1 cytotox inconclusive
O=C(O)COc1ccc(Cl)cc1Cl	none
CCCCOC(=O)n1c(=O)oc2ccc(S(=O)(=O)N3CCCCC3)cc21	HT1080 IDH1KD tx inconclusive, KB-3-1 tox inconclusive
CCCC(=O)NC(Oc1ccc(Cl)cc1Cl)C(Cl)(Cl)Cl (configuration not stated)	none
C=C[C@@H]1CN2CC[C@H]1C[C@H]2[C@H](O)c1ccnc2ccccc12	none (no result: HT1080 IDH1KD tx, HT1080-NT tox, KB-3-1 tox, KB-V1 cytotox)
COc1cc(OC)cc(C(=O)Nc2ccc(Br)cc2C(=O)c2ccccc2)c1	none
CCCCn1c(O)c(C(CC)=NC(C)c2ccccc2)c(=O)[nH]c1=O (configuration not stated)	HT1080 IDH1KD tx inconclusive, HT1080-NT tox inconclusive, SW480 rereplic inconclusive, MCF10A rereplic inconclusive
O=C(Nc1ccc(F)c(Cl)c1)N(Cc1ccc2c(c1)OCO2)C1CCN(Cc2ccccc2)CC1	none (no result: HT1080 IDH1KD tx, HT1080-NT tox, SW480 rereplic, MCF10A rereplic)
COc1ccccc1CCNC1CCC(C)CC1 (configuration not stated)	none
CC12CCC3C(CC=C4CC(O)CCC43C)C1CC(=CN1CCOCC1)C2=O (configuration not stated)	none
Cc1cccc(NC(=O)Cn2cc(C(=O)c3ccccc3)c3ccccc32)c1C	none (no result: HT1080 IDH1KD tx, HT1080-NT tox, SW480 rereplic, MCF10A rereplic)
COc1cc(C)c(C(=O)CC(=O)c2c(C)cc(OC)cc2C)c(C)c1	HT1080 IDH1KD tx inconclusive, SW480 rereplic 16µM, MCF10A rereplic 16µM
CC1CCC(C(C)C)C(OC(=O)c2ccccc2N)C1 (configuration not stated)	MCF10A rereplic 19µM (no result: HT1080 IDH1KD tx, HT1080-NT tox, KB-3-1 tox, KB-V1 cytotox)
CCn1nc(-c2cccs2)nc2c(=O)n(C)c(=O)nc1-2	HT1080 IDH1KD tx 2.6µM, HT1080-NT tox 3.3µM, KB-3-1 tox inconclusive, SW480 rereplic inconclusive, MCF10A rereplic 0.73µM, KB-V1 cytotox inconclusive
O=C(c1ccco1)N1CCN(C(=O)c2ccc(COc3ccc(Cl)cc3Cl)o2)CC1	MCF10A rereplic 21µM, KB-V1 cytotox inconclusive
O=S(=O)(c1ccc2c(c1)OCCO2)N1CCC(c2nc3ccc(Cl)cc3[nH]2)CC1	HT1080 IDH1KD tx 14µM, HT1080-NT tox 11µM, MCF10A rereplic inconclusive, KB-V1 cytotox 2.9µM
CCCCN(C)C(=O)c1oc2ccc(S(=O)(=O)N3CCCCCC3)cc2c1C	HT1080 IDH1KD tx inconclusive, HT1080-NT tox inconclusive, KB-V1 cytotox 2.6µM
